# Assay results published in the emibetuzumab library of Makowski et al. (2022).
# Some of the results follow. The hit rate among all sequences tested is not known here.
# B1: VH:VL chains; a variant is named by its letters at X, in order (parent)
# chain 1: QVQLVQSGAEVKKPGASVKVSCKASGYTFTDYXMHWVRQAPGQGLEWMGXVNPNXXXTTYNQKFEGRVTMTTDTSTSTAYMELRSLRSDDTAVYYCARXNXLDXWGQGTTVTVSS
# chain 2: DIQMTQSPSSLSASVGDRVTITCSVSSSVSSIYLHWYQQKPGKAPKLLIYSTSNLASGVPSRFSGSGSGTDFTLTISSLQPEDFATYYCQVYSGYPLTFGGGTKVEIK
# Variants of: B1
# Assay: yeast display scFab, FACS + sequencing
# Settings: with MET
# Method in brief: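 A heavy-chain CDR mutant scFab library on yeast was enriched magnetically with HGFR-Fc-coated Protein A beads for two rounds and then by FACS after labelling with 1 nM HGFR-Fc and anti-Myc in PBSB with 1% milk for 3 h at room temperature, gating the top 50% antigen-positive cells. Antigen binding was judged positive if a sequence turned up in both antigen-positive deep-sequencing samples and negative if it turned up only in the input.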
row,Variant,antigen binding call
1,VKTGGDVF,no binding
2,YRGASAAA,binds
3,VAGAGAGA,no binding
4,YRGAGAGA,binds
5,YRGAGYAA,no binding
6,YRGAGAAA,binds
7,AGGGNDVV,no binding
8,FKKGSSLD,binds
9,FEERNSLD,no binding
10,FKKGSSGV,binds
11,FKEGNSLD,no binding
12,FKRRSSGD,binds
13,FKARDSGD,no binding
14,FKRRSFGS,no binding
15,FKRGSSLD,binds
16,SEGADAGD,no binding
17,SEGGDAWV,no binding
18,FKKGSSWD,binds
19,FKKGSVGD,no binding
20,FKKEGYGD,no binding

row,Variant,antigen binding call
1,FKKGSSGD,binds
2,VGGGNDLA chain 1 R87K,no binding
3,FRAGSAWS,binds
4,FRAGGAWS,binds
5,DAAKNDAV,no binding
6,DGGKNDGV,no binding
7,VEGGADVF,no binding
8,DTGGGDLA,no binding
9,YKRGSSVS,binds
10,VEEEGSVS,no binding
11,VRRGSSVS,binds
12,YRRGSSVS,binds
13,YARAGSVS,no binding
14,YRRGGSVS,binds
15,DTGTGDGV,no binding
16,YRRGGAVS,binds
17,DTKAAAVV,no binding
18,SRAGDYLV,no binding
19,DRAGDDWV,no binding
20,DRAGDYLY,no binding

row,Variant,antigen binding call
1,ARAGDYLV,no binding
2,VRAGDYLV,no binding
3,FRAGDYLV,binds
4,DRAGDYLV,binds
5,DRRGDSLV,no binding
6,DRAGDSLV,binds
7,SAREGDWV,no binding
8,SAARDAVA,no binding
9,FAGGGDVY,no binding
10,VRTEDDVF,no binding
11,FRGRGAWD,binds
12,FRGRGSSD,binds
13,FRGRGFSV,no binding
14,FRGGASSD,binds
15,FRGRGASV,binds
16,FKGTDSSD,no binding
17,FKGKSSSD,no binding
18,DAKEGDVV,no binding
